“And” between values parts separate entries of the source, which are not always exact repeats. Identical values can stand only once. Records with an inconclusive call do not appear. The source holds several records for some structures; these can differ, active in one and inactive in another. Values without a mark were called inactive. The source made the active and inactive calls. Calls come from the whole dose curve; as a rule, active = well fitted cell-killing curve with a large enough effect; inconclusive = small, poorly fitted or top-dose-only effect, or effect the other way; inactive = flat fitted curve, though single readings scatter.

39 compounds from PubChem BioAssay (NCATS) can be followed below.
% is set by controls: 0 for no effect and ±100 for the full control effect; potency is the fitted concentration of half-maximal effect.

A short description of this test: qHTS assay for cell viability of HEK293 cells (AID 743288). Note: nearly all actives have a fitted effect of over 50% in size. The settings on record: ATP luminescence (CellTiter-Glo), 18 h; max response: stronger effect = lower value. The source says:
National Center for Advancing Translational Sciences [NCATS]
NIH Chemical Genomics Center [NCGC]
U.S. Environmental Protection Agency [EPA]
National Institutes of Environmental Health Sciences [NIEHS]
National Toxicology Program [NTP]
U.S. Food and Drug Administration [FDA]
The CellTiter-Glo Luminescent Cell Viability Assay (Promega, Madison, WI) is a homogeneous method to determine the number of viable cells in culture based on quantitation of the ATP present, which signals the presence of metabolically active cells. This cell viability assay was used to screen environmental chemicals in the Hek293 cell line.
Tox21 Assay Protocol Summary:
Cell viability after compound treatment was measured using a luciferase-coupled ATP quantitation assay (CellTiter-Glo viability assay, Promega, Madison, WI) in parental HEK293 cells. Total intracellular ATP content corresponds to the number of metabolically competent cells after compound treatment. The cells were dispensed at 2,000 cells/5 uL/well in 1,536-well white/solid bottom assay plates using a Flying Reagent Dispenser (Aurora Discovery, San Diego, CA). The cells were incubated a minimum of 5 h at 37 C, followed by the addition of 23 nL of compounds dissolved in DMSO, positive controls or DMSO only using a pintool work station (Kalypsys, San Diego, CA). The assay plates were incubated for 18 h at 37 C, followed by the addition of 5 uL/well of CellTiter-Glo reagent. After 30 min incubation at room temperature, the luminescence intensity of the plates was measured using a ViewLux plate reader (PerkinElmer, Shelton, CT).
With `O=S(=O)(c1ccc(O)cc1)c1ccc(O)cc1`, the max response is -8.18%.
As for `CCc1cnc(C2=NC(C)(C(C)C)C(=O)N2)c(C(=O)O)c1` (stereo not given), the max response was 4.64%.
Turning to `Cc1cc(Cl)ccc1OC(C)C(=O)O` (stereo not given), the max response is 0.82%.
On to `CCOP(=O)(SC(C)CC)SC(C)CC` (stereo not given), for which the max response was -14%.
As for `C1=Cc2cccc3cccc1c23`, the max response was -13.5%.
As to `CC(Oc1cc(Cl)c(Cl)cc1Cl)C(=O)O` (stereo not given), the max response is 0.242%.
Turning to `Cn1c(-c2ccccc2)cc(-c2ccccc2)[n+]1C`, the max response was 5.36%.
In the case of `CC1(c2ccc(Oc3ccccc3)cc2)OC(=O)N(Nc2ccccc2)C1=O` (stereo not given), the max response is -20.8%.
As to `CNP(=O)(OC)Oc1ccc(C(C)(C)C)cc1Cl` (stereo not given), the max response is -10.1%.
Regarding `CCOP(N)(=O)Oc1ccc(SC)c(C)c1` (stereo not given), the max response is -8.45%.
As for `Clc1ccc([C@@]2(Cn3cncn3)C[C@@H](Br)CO2)c(Cl)c1`, the max response is -20.7%.
Regarding `O=P(O)(O)CN(CP(=O)(O)O)CP(=O)(O)O`, the max response was -8.91%.
For `Clc1ccc([C@]2(Cn3cncn3)C[C@@H](Br)CO2)c(Cl)c1`, the max response was -21.9% and -13.3%.
As for `CCOc1cc(Oc2ccc(C(F)(F)F)cc2Cl)ccc1[N+](=O)[O-]`, the max response is -7.71%.
With `Cc1cc(Cl)ccc1OCC(=O)O`, the max response is -1.7% and -11.8%.
Still for that read-out and setting: with `CC1(C)C(C(=O)OC(C#N)c2cccc(Oc3ccccc3)c2)C1(C)C` (stereo not given) the figure was -11.3%.
For the compound `O=C(CCl)c1ccccc1`, the Potency is 35.5 µM (active) and the max response is -16%.
For the compound `CCOP(=S)(OCC)SC(CCl)N1C(=O)c2ccccc2C1=O` (stereo not given), the max response is -5.75%.
The same measure, in the same setting: the value for `CNC(=O)N(C)c1nc2ccccc2s1` was -16.4%; that for `Cc1[nH]c(=O)n(C(C)(C)C)c(=O)c1Cl` was -5.92%.
As to `N#CC(Cl)Cl`, the Potency is 14.1 µM (active).
For the compound `CCCCCCCCCCCC#N`, the max response is -1.15%.
On the same count and under the same terms, the value for `CC/C(=N\OC/C=C/Cl)C1=C(O)CC(C2CCOCC2)CC1=O` (stereo not given) was 3.9%; that for `CCc1ccc(C(=O)NN(C(=O)c2cc(C)cc(C)c2)C(C)(C)C)cc1` was -11.8%; that for `CC[C@H]1CCCC(O[C@H]2CC[C@H](N(C)C)[C@@H](C)O2)[C@@H](C)C(=O)C2=C[C@@H]3[C@@H](C=C[C@@H]4C[C@@H](O[C@@H]5O[C@@H](C)[C@H](OC)[C@@H](OC)[C@H]5OC)C[C@@H]34)[C@@H]2CC(=O)O1` (stereo not given in full) was -1.89%.
For the compound `CCCCOC(=O)c1ccccc1C(=O)O`, the max response was 6.89%.
Consider `CCC[CH2][Sn]([Cl])([CH2]CCC)[CH2]CCC`, for which the Potency is 50.1 µM (active).
Consider `C/C=C(\C)C(=O)O[C@H]1C[C@@H](OC(C)=O)[C@@]2(C(=O)OC)CO[C@H]3[C@@H](O)[C@@](C)([C@]45O[C@@]4(C)[C@H]4C[C@@H]5O[C@@H]5OC=C[C@@]54O)[C@H]4[C@]1(CO[C@]4(O)C(=O)OC)[C@@H]32`, for which the max response was -0.199%.
Same read-out and setting: with `CCOP(=S)(OCC)Oc1cnc2ccccc2n1` the figure was -3.73%; with `CC(C)(C)C(O)C(Oc1ccc(-c2ccccc2)cc1)n1cncn1` (stereo not given), -21.2%; with `O=[N+]([O-])c1ccc(Oc2ccc(C(F)(F)F)cc2[N+](=O)[O-])cc1`, -11.9%.
For the compound `CCOP(=S)(NC(C)C)Oc1ccccc1C(=O)OC(C)C` (stereo not given), the max response was -18.9%.
For the compound `O=C(O)C(F)(F)C(F)(F)C(F)(F)C(F)(F)C(F)(F)C(F)(F)C(F)(F)C(F)(F)C(F)(F)F`, the max response was -5.33% and -8.2%.
Take `COc1ccc(C(O)(c2cncnc2)C2CC2)cc1` (stereo not given): the max response was -5.84%.
Regarding `N#Cc1c(Cl)c(Cl)c(Cl)c(C#N)c1Cl`, the Potency is 15.8 µM (active).
As to `CCOP(=O)(OCC)SCSC(C)(C)C`, the max response is -8.78%.
The same measure, in the same setting: with `CCC[CH2][Sn]([CH2]CCC)([CH2]CCC)[CH2]CCC` the figure was -5.3%; with `CCOc1nc(C(Cl)(Cl)Cl)ns1`, -11.1%; with `CCOP(=O)(NC(C)C)Oc1ccc(S(C)=O)c(C)c1` (stereo not given), -0.132%.
